A number with no mark means an inactive call. How the calls were made is not given here.
biological target: Pantothenate synthetase (Mycobacterium tuberculosis (strain ATCC 25618 / H37Rv)) (UniProt P9WIL5); experiment: Coupled enzyme confirmation of inhibitors against recombinant Mtb PanC (AID 375); conditions: coupled enzyme assay; at 10 µM, hits give high values;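 further: 0% = full reaction with vehicle and 100% = no enzyme background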
Sequence (P9WIL5 whole entry, looked up): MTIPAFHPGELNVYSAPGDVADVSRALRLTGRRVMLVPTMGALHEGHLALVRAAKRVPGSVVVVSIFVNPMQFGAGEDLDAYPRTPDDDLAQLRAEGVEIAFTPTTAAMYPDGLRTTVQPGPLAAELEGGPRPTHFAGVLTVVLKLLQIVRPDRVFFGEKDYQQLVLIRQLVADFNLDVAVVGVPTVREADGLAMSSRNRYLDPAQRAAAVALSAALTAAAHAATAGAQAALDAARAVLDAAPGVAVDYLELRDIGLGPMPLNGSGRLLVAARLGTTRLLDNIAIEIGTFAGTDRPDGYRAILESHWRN

| SMILES | inhibition [%] |
| --- | --- |
| CCOc1cc(NC(=O)c2ccccn2)c(OCC)cc1NC(=O)CC(C)C | 11 |
| CCCN(S(=O)(=O)c1ccc(OCC)cc1)S(=O)(=O)c1cccs1 | 0 |
| CN(C(=O)c1ccccn1)c1nnc(-c2cccnc2)s1 | 6 |
| CCOc1ccc(NC(=O)CCN2CCN(c3ccccc3)CC2)cc1 | 0 |
| CCCCOc1ccc(OCCCN2CCOCC2)cc1 | 2 |
| CCC(C)OC(=O)C1=C(C)NC2=C(C(=O)C(C(=O)OC)C(C)C2)C1c1ccc(N(C)C)cc1 (configuration not stated) | 0 |
| CCCn1c(=O)c2ccccc2n2c(SCCOc3ccccc3F)nnc12 | 0 |
| Cc1cc(Nc2ccccc2)n(CCC#N)n1 | 14 |
| CCN(CC)CCn1c(OC)cc(=O)[nH]c1=O | 0 |
| COc1cccc2sc(NC(=O)c3ccc(S(=O)(=O)N4CCOCC4)cc3)nc12 | 1 |
| CCOC(=O)c1sc(NC(=O)CSc2nnc(-c3ccco3)n2CC)c(C(=O)OCC)c1C | 0 |
| Fc1ccc(-c2csc3nnc(SCc4cccnc4)n23)cc1 | 0 |
| CC(=O)/C(C[N+]1(C)CCCCC1)=N\O | 3 |
| CCCCC(=O)NCCNc1nc2c(c(=O)n(C)c(=O)n2C)n1Cc1ccccc1 | 0 |
| Clc1ccc(CSc2nnc(Cn3cnc4ccccc43)o2)cc1 | 0 |
| Fc1cccc(NCc2cn3ccccc3n2)c1 | 0 |
| CS(=O)(=O)c1ccc2nc(NC(=O)c3cccs3)sc2c1 | 0 |
| Cc1cc2c(c(=O)o1)C(C13C=CC(CC1)C3)C(C#N)=C(N)O2 (configuration not stated) | 0 |
| O=c1c2ccccc2cnn1-c1nc2ccccc2s1 | 0 |
| CC(=O)c1cccc(NC(=O)NCc2ccccn2)c1 | 2 |
| O=C(Nc1ccc(Cl)c(Cl)c1)Nc1cc(C(=O)N2CCOCC2)ccc1N1CCCCC1 | 4 |
| CCOc1ccc(NC(=O)CN2CCN(CC(=O)Nc3ccc(F)c(F)c3)CC2)cc1 | 0 |

— PubChem BioAssay
